# Data from PubChem BioAssay (NCI).
# This is part of a sample that, as a whole, favours compounds with a hit. Of some 79,000 tested, about 15% had one in any assay. Values without a mark were called inactive. Active and inactive are the calls of the source. Cut-off read from the data, not from the text of the source: active = growth inhibition above about 70%; inactive = the rest.
# What was measured:
# [1] = NCI Yeast Anticancer Drug Screen. Data for the rad50 strain (AID 155);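 note: 0% = growth of vehicle-only cultures of the same strain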; details: S. cerevisiae rad50 strain growth inhibition, hits give high values
# How it was run: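 Cells are treated with compound, grown, and their growth is then scored against vehicle-only cultures of the same repair-deficient yeast strain.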
# [2] = NCI Yeast Anticancer Drug Screen. Data for the mec2-1 strain (AID 157); details: S. cerevisiae mec2-1 strain, hits give high values
# How it was run: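 Mutant yeast (mec2-1) grown with compound; growth inhibition relative to vehicle control reported.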
# [3] = NCI Yeast Anticancer Drug Screen. Data for the sgs1 mgt1 strain (AID 161);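 note: 0% = growth of cultures given vehicle only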; details: S. cerevisiae sgs1 mgt1 strain, hits give high values
# How it was run: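 Yeast cells carrying a defined DNA-repair defect were exposed to test compounds. Growth inhibition was measured relative to vehicle-treated controls.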
# [4] = NCI Yeast Anticancer Drug Screen. Data for the cln2 rad14 strain (AID 165);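 note: 0% = growth equal to vehicle treated cultures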; details: S. cerevisiae cln2 rad14 strain, hits give high values
# How it was run: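 Readout is yeast growth inhibition versus vehicle-treated controls, using a strain with cln2 and rad14 alterations exposed to compound.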
# [5] = NCI Yeast Anticancer Drug Screen. Data for the bub3 strain (AID 167); details: S. cerevisiae bub3 mutant strain, hits give high values
# How it was run: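 Part of a panel of yeast mutants defective in DNA damage repair or cell cycle regulation. Each strain is grown with compound, and inhibition is calculated relative to solvent-treated cultures.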
# [6] = NCI Yeast Anticancer Drug Screen. Data for the mlh1 rad18 strain (AID 175); details: S. cerevisiae mlh1 rad18 strain growth inhibition, hits give high values
# How it was run: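 Genetically defined yeast (DNA repair-deficient) exposed to compounds; growth inhibition determined relative to vehicle.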
# [7] = at 5.0 µM (retest, dose inferred, filed as 0.5)
# [8] = at 50.0 µM (retest, dose inferred, filed as 5.0)
SMILES,"growth inhibition [1, 7]","growth inhibition [1, 8]",growth inhibition ([1]; at 50.0 µM),"growth inhibition [2, 7]","growth inhibition [2, 8]",growth inhibition ([2]; at 50.0 µM),"growth inhibition [3, 7]","growth inhibition [3, 8]",growth inhibition ([3]; at 50.0 µM),"growth inhibition [4, 7]","growth inhibition [4, 8]",growth inhibition ([4]; at 50.0 µM),"growth inhibition [5, 7]","growth inhibition [5, 8]",growth inhibition ([5]; at 50.0 µM),"growth inhibition [6, 7]","growth inhibition [6, 8]",growth inhibition ([6]; at 50.0 µM)
O=Cc1cc([N+](=O)[O-])ccc1O,95% (active),99% (active),93.8% (active),98% (active),99% (active),96.7% (active),86% (active),99% (active),98.5% (active),96% (active),99% (active),74.2% (active),97% (active),99% (active),94.8% (active),98% (active),99% (active),97% (active)
CC1(C)C(=O)C(C(Cl)(Cl)Cl)=C(Cl)C(=O)C1(Cl)Cl,64%,97% (active),52.5%,27%,96% (active),42.1%,38%,93% (active),64.9%,49%,89% (active),48.8%,56%,96% (active),51.1%,42%,97% (active),67.5%
O=S(=O)(Nc1ccccc1Cl)c1ccccc1,19%,80% (active),74.8% (active),1%,88% (active),81.7% (active),4%,91% (active),78.7% (active),24%,81% (active),73.1% (active),-32%,90% (active),81.1% (active),-2%,84% (active),69.2%
CN(NC(=O)/C(=C/c1cc(Cl)cc(Cl)c1O)NC(=O)c1ccccc1)c1cnn(-c2ccccc2)c(=O)c1Cl,15%,43%,52.9%,3%,36%,39.2%,-4%,45%,59.1%,-6%,47%,55.6%,-13%,43%,60%,-7%,62%,67%
Cc1ccc(C(=O)CC(O)(C(F)(F)F)C(F)(F)F)cc1[N+](=O)[O-],17%,95% (active),88.9% (active),-17%,97% (active),90% (active),3%,45%,92.2% (active),25%,94% (active),89.5% (active),5%,96% (active),90.5% (active),9%,97% (active),87.4% (active)
CCCCCOC(=O)c1ccc(O)cc1,-3%,98% (active),-3.65%,7%,100% (active),36%,2%,99% (active),51.2%,-9%,97% (active),13.1%,32%,99% (active),88.9% (active),3%,99% (active),15.4%
O=C1C=CC(=O)N1CCc1ccccc1,-33%,97% (active),99.5% (active),-31%,98% (active),99.5% (active),-34%,98% (active),99.3% (active),-10%,98% (active),99.3% (active),-45%,98% (active),99.3% (active),-90%,97% (active),99.2% (active)
CCOC(=O)/C(=C\c1cccc(Br)c1)C(C)=O,47%,100% (active),92.8% (active),51%,99% (active),94.9% (active),47%,99% (active),93.1% (active),45%,99% (active),92.9% (active),87% (active),100% (active),92.7% (active),82% (active),100% (active),92.5% (active)
CC(C)(C)C1CCC2c3c([nH]c4ccccc34)C3C(=O)N(c4ccc(C(=O)O)cc4)C(=O)C3C2C1 (stereo not given),98% (active),98% (active),96.3% (active),99% (active),99% (active),99.2% (active),99% (active),99% (active),98.5% (active),89% (active),98% (active),99.4% (active),74% (active),99% (active),99.3% (active),97% (active),99% (active),98.8% (active)
COc1ccc(C2=C(Cl)C(=O)N(c3ccccc3C)C(=O)C2(Cl)Cl)cc1,66%,95% (active),94.3% (active),17%,97% (active),97.8% (active),83% (active),97% (active),97.9% (active),24%,94% (active),85.4% (active),44%,95% (active),94.1% (active),70% (active),93% (active),97.7% (active)
